Compound activity deposited in PubChem by The Scripps Research Institute Molecular Screening Center.
Shown is part of a subset that was picked to be rich in hits.
SF-1 inh – inhibitors of human SF-1, primary screen, cell-based, CHO-K1, Gal4-SF-1 LBD, luciferase luminescence; 65,000 tested, 0.55% active; CHO-K1 Gal4-SF-1 LBD luciferase reporter; Steroidogenic factor 1 (Homo sapiens), Q13285; inhibition, % at 10 µM;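 active means inhibition above the mean inhibition of all tested compounds plus 3 SD, cut at about 48% in these data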
Of the large screens only hits and unclear results are named; the others gave an inactive call.

Cc1ccccc1-n1c(=O)cc(N2CCCCCC2)[nH]c1=O	none
CC(=O)Oc1c(S(=O)(=O)c2ccc(C)cc2)c(C)nn1-c1ccccc1	none
Cn1c(=O)[nH]c(=O)c2c1nc(SCC(=O)Nc1ccccc1)n2Cc1ccccc1	none
Cc1ccc(SCc2cc(=O)n3[nH]cnc3n2)cc1	none
CCCCCCC(=O)c1c(C)[nH]c(C(=O)OCC)c1C	none
Cc1ccc(O)c(C(=O)c2cnc3c(c2)CN(CCC(C)C)C(=O)N3)c1	none
O=C(CN1CC(=O)Oc2ccccc21)OCC(=O)c1cccc(Br)c1	none
CCn1c2ccccc2c2cc(Nc3cc(C)nc4ncnn34)ccc21	SF-1 inh 70.3
Oc1c(CN2CCN(c3ccccn3)CC2)cc(Cl)c2cccnc12	SF-1 inh 67.1
COc1cccc(C(=O)Cn2c(Br)nc3c2c(=O)n(C)c(=O)n3C)c1	none
O=S(=O)(Nc1cccc2ncccc12)c1cccs1	SF-1 inh 96
O=C(CSc1nnc(Cc2ccccc2)o1)N1CCOCC1	none
Cc1ccc(Cl)cc1NC(=O)CSc1nnc(C)n1-c1ccccc1	none
CCSCCOC(=O)C1=C(C)NC(=O)NC1c1cc(OC)ccc1OC (configuration not stated)	none
COc1ccc(C2(CN(C(C)=O)C(C)=O)CCCC2)cc1OC	none
CCOC(=O)CCn1nc(-c2ccc(Cl)cc2)cc1N	none
Clc1ccc(SCCCCn2cncn2)cc1	none
